# Test results from PubChem BioAssay (NCATS).
# “And” between values parts separate entries of the source, which are not always exact repeats. Identical values can stand only once. Inconclusive results are not listed. Some structures have more than one record in an assay (separate samples or runs), and their calls can disagree. Unmarked numbers belong to inactive results. The source made the active and inactive calls. Calls come from the whole dose curve; as a rule, active = well fitted activation curve with a large enough effect; inconclusive = small, poorly fitted or top-dose-only effect; inactive = no such curve, though single readings can be large or run the other way.
# Biological target: Cellular tumor antigen p53 (Homo sapiens) (UniProt P04637)
# Sequence (P04637 whole entry, looked up): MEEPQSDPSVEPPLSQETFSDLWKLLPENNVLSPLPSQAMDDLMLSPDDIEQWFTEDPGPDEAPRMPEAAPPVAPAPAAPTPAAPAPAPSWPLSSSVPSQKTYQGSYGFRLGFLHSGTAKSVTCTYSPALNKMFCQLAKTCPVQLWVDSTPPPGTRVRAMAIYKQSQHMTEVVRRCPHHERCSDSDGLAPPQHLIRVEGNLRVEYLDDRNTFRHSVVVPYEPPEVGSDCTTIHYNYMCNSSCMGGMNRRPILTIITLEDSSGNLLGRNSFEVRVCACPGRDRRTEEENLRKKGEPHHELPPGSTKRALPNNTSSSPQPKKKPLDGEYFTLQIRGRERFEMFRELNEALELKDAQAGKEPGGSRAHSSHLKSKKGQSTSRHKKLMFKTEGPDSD
# Test: Primary qHTS for small molecule compounds that upregulate eGFP-tagged delta133p53alpha (in N-terminal) cells. (AID 2060322); note: nearly all actives have a fitted effect of over 75% in size;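 for activation: cells pre-induced with doxycycline then dosed without doxycycline; series mostly up to about 56 µM; 0% = DMSO vehicle and 100% = reference activator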
# Conditions: NCI-H358 eGFP-delta133p53alpha fluorescence, 24 h; activation: stronger effect = higher value
# Description: Assay Development and Screening Technology
# National Center for Advancing Translational Sciences (NCATS),
# National Institute of Health (NIH), Rockville, Maryland
# Cellular senescence (CS) is one of the hallmarks of aging and age-related diseases. Senescent cells are characterized by an irreversible growth arrest, an increase in senescence-associated beta-galactosidase (SA-beta-gal) activity and p16INK4a expression, an activation of the DNA damage response pathways, and the emergence of a senescence-associated secretory phenotype (SASP).
# Delta133p53alpha, a human/primate-specific p53 protein isoform, delays or inhibits the induction of CS and SASP in various types of human cells, including progeria-derived fibroblasts, primary normal astrocytes, and CD8+ T lymphocytes. Induction of delta133p53alpha with small molecule compounds may provide therapeutic opportunities for inhibition of senescence/SASP-associated pathologies in progeria syndromes, astrocyte-mediated neuroprotection in neurodegenerative diseases, and possibly prevention and treatment of a wider range of senescence- and aging-associated diseases.
# Here we report the development and validation of a cell-based quantitative high throughput screening (qHTS) assay in 1,536-well format. This qHTS assay uses the NCI-H358 cell line with doxycycline-inducible expression of enhanced green fluorescent protein (eGFP)-tagged delta133p53alpha, which allows efficient and highly quantitative measurement of the protein levels.
# PROTOCOL TABLE (as described by Inglese J, Shamu CE and Guy RK. 2007)
# SEQUENCE No. (e.g., 1, 2, 3, etc.); […] (e.g., Cells, Incubation, Reagent, etc.); VALUE; DESCRIPTION.
# 1; Cells; 4uL; 800 doxycycline treated cells / well in doxycycline-free media, 1536-well black, clear-bottom low base Aurora microplates.
# 2; Compounds; 23 nL; Kalypsis pin tool (Wako) equipped with 1536-well pin heads, 5-azacytidine positive control.
# 3; Incubation; 24 hr; 37C, 5% CO2; 95% relative humidity.
# 4; Aspiration; 1x; BioTek EL406 washer dispenser (Agilent).
# 5; Fixing; 3.5% paraformaldehyde, BioTek EL406 washer dispenser (Agilent).
# 6; Washing; 1x PBS; BioTek EL406 washer dispenser (Agilent).
# 7; Nuclei staining; 1:1000 dilution of Hoechst 33342 (Thermofisher), BioTek EL406 washer dispenser (Agilent).
# 8; Incubation; 20 min; in the dark at room temperature.
# 9; Washing; 2x, 1x PBS (ThermoFisher), BioTek EL406 washer dispenser (Agilent).
# 10; Reagent; 10 uL; 1x PBS per well, sealed with clear adhesive tape.
# NOTES (numbers refer to sequence numbers above).
# 1. NCI-H358 cells expressing eGFP-tagged delta133p53alpha were grown in T75 culture flasks and treated with doxycycline for 24h, at 10 ng/ml for eGFP-D133p53a cells (N-terminal cell) and 100 ng/ml for D133p53a-eGFP cells (C-terminal cells). Cells were trypsinized, counted using a Counted 3 Automated Cell Counter (Thermo Fisher), and diluted to a concentration of 200,000 cells/ml. A Multidrop Combi Reagent Dispenser (ThermoFisher) was used to dispense 800 cells/well in […] of doxycycline-free media, into 1536-well black/clear bottom low base plates (AuroraMicroplates).
# 2. After plating cells, 23 nl of compound library, DMSO vehicle control or positive control (5-azacytidine) were transferred by Pin Tool (Wako). The plate map layout was the same for each plate: (column 1) non-doxycycline treated cells + DMSO vehicle control; (column 2) doxycycline treated cells + DMSO vehicle control baseline; (column 3) doxycycline treated cells + positive control 57.5 uM final concentration 5-azacytidine; (column 4) doxycycline treated cells + serial dilution of 5-azacytidine, 16-point 1:2 titration spanning 1.8 nM to […] final concentration; (columns 5-48) doxycycline treated cells + titration of library compounds.
# 3. Cells were incubated at 37 °C, 5 % CO2, 95% RH with breathable metal lid for 24h.
# 4-10. […] After two washes, 10 ul of 1X PBS (Thermo Fisher) was dispensed to each well. Clear adhesive plate seals (VWR) were applied and plates stored at 4 °C.
# 11. […]
# Potency is the fitted concentration of half-maximal effect.
SMILES,activation,Potency
COc1ccc2c(c1)CCCC2=O,18.6%,–
C[C@H](CCC(=O)O)[C@H]1CC[C@H]2[C@@H]3C[C@H](O)[C@@H]4C[C@H](O)CC[C@]4(C)[C@H]3CC[C@]12C,1%,–
C/C=C/C=C/C=C/C(=O)OC1C=C(C=O)C(O)(C(=O)O)C2(C)CCCC(C)(C)C12 (stereo not given),-9.92%,–
NC[C@H]1O[C@H](O[C@@H]2[C@@H](O)[C@@H](O[C@H]3O[C@H](CO)[C@@H](O)[C@H](N)[C@@H]3O)[C@H](N)C[C@@H]2N)[C@H](O)[C@@H](O)[C@H]1O,5.09%,–
Cn1cc(C2=C(c3cn(CCCN)c4ccccc34)C(=O)NC2=O)c2ccccc21,–,24.3 µM (active)
Cc1cc(CO)c(O)c(C(=O)CC2CC(=O)NC(=O)C2)c1,-5.34%,–
C/C=C1/[C@H](O[C@@H]2O[C@H](CO)[C@@H](O)[C@H](O)[C@H]2O)OC=C(C(=O)OC)[C@H]1CC(=O)O[C@@H]1O[C@H](CO)[C@@H](O)[C@H](O)[C@H]1O,-32.8%,–
COc1cccc(NC[C@@H](O)Cn2c3ccc(Br)cc3c3cc(Br)ccc32)c1,29.6%,–
CC(N)=NCCCC[C@@H](N)C(=O)O,-1.95%,–
Cc1ccnc(NS(=O)(=O)c2ccc(NC(=O)Nc3ccc(S(=O)(=O)Nc4nccc(C)n4)cc3)cc2)n1,21%,9.68 µM (active)
CC1OC(OC2C(OC3C(O[C@H]4CC[C@@]5(C)C(CC[C@]6(C)C5CC=C5C7CC(C)(C)CC(O)[C@]7(C)CC[C@]56C)C4(C)C)OC(C(=O)O)C(O)C3O)OCC(O)C2O)C(O)C(O)C1O (stereo not given in full),3.57%,–
NC(=O)c1csc(C2OC(CO)C(O)C2O)n1 (stereo not given),-7%,–
CC(F)(F)CN1CCOc2c(nn(-c3ccccc3Cl)c2-c2ccc(Cl)cc2)C1=O,10%,–
O=C(O)c1ccc(NC(=O)[C@H](CC2CCCC2)n2cnc(C(F)(F)F)c2)nc1,-23.2%,–
C[C@@H]1CC[C@]2(C(=O)O[C@@H]3O[C@H](CO[C@@H]4O[C@H](CO)[C@@H](O)[C@H](O)[C@H]4O)[C@@H](O)[C@H](O)[C@H]3O)CC[C@]3(C)C(=CCC4[C@@]5(C)CC[C@H](O)[C@](C)(C(=O)O)C5CC[C@]43C)[C@@H]2[C@]1(C)O (stereo not given in full),-6.11%,–
C=C1OC2CC(C(=O)O)C=CC2NC1=O (stereo not given),-19.8%,–
CC(=O)N1CCN(C(=O)Cc2ccc(Nc3ncc(F)c(Nc4ccc(C(=O)Nc5ccccc5Cl)cc4)n3)cc2)CC1,–,13.5 µM (active)
CC(C)n1nc(-c2ccc3oc(N)nc3c2)c2c(N)ncnc21,5.06% and 13.4%,–
CN1[C@@H]2CC[C@H]1CC(NC(=O)n1c(=O)[nH]c3ccccc31)C2 (stereo not given in full),-9.21%,–
C[C@@H]1CCCN1CCc1cc2cc(-c3ccc(C#N)cc3)ccc2o1,-11.5%,–

SMILES,activation,Potency
O=C(O)Cc1ccc(O)c(O)c1,10.9%,–
O=C1NC(=O)/C(=C/c2ccc(-c3ccc(F)cc3O)o2)S1,-29.7%,–
CC/C(=C(\c1ccccc1)c1ccc(OCCN(C)C)cc1)c1ccccc1,-17.6% and -12.3% and -27%,–
CCOC(=O)C1(CCOc2ccccc2)CCN(Cc2ccc(O)c(Cl)c2)CC1,3.67%,–
O=C(COCC(=O)N1CCN(C(c2ccccc2)c2ccccc2)CC1)Nc1ccc(Cl)cc1C(=O)O,-25.3%,–
CC(/C=C/C1(O)C(C)CC(O)CC1(C)C)OC1OC(CO)C(O)C(O)C1O (stereo not given),-12.2%,–
CCCCCC(=O)O[C@]1(C(C)=O)CC[C@H]2[C@@H]3CCC4=CC(=O)CC[C@]4(C)[C@H]3CC[C@@]21C,23.2%,–
CC(=O)NC1C(OC2CCC3(C)C(CCC4(C)C3CC=C3C5CC(C)(C)CCC5(C(=O)O)C(O)CC34C)C2(C)C)OC(CO)C(O)C1O (stereo not given),1.53%,–
O=C1c2cccc(O)c2C(=O)c2c(O)cc(CO)cc21,-5.26%,–
CCOC(=O)C(C)Oc1cccc2c(=O)n(CC(=O)Nc3ccc4c(c3)OCCO4)ccc12 (stereo not given),-0.568% and 16.2%,–
CC1CCC2(OC1)OC1CC3C4CC=C5CC(O)CC(O[C@@H]6OC[C@@H](O)[C@H](O)[C@H]6O)C5(C)C4CCC3(C)C1(O)C2C (stereo not given in full),16.8%,–
CC1(C)C=CN2C(=O)C3=CCCN3C(=O)[C@@H]2C[C@@]12Nc1ccccc1C2=O,-19.8%,–
CC#C[C@@H](CC(=O)O)c1ccc(OCc2cccc(-c3ccc(C(F)(F)F)cc3)c2)cc1,-17.2%,–
COc1c(CCC(=O)O)cccc1O[C@@H]1O[C@H](CO)[C@@H](O)[C@H](O)[C@H]1O,-4.58%,–
CC1CCC2(O1)C(C)(C)CC(O[C@@H]1O[C@H](CO[C@@H]3OC[C@](O)(CO)[C@H]3O)[C@@H](O)[C@H](O)[C@H]1O)CC2(C)O (stereo not given in full),1.79%,–
CCN(CC)CCOCCOC(=O)C(CC)(CC)c1ccccc1,-4.3%,–
Oc1ccc2nc(CN3CCC(Cc4ccccc4F)CC3)[nH]c2c1,-1.91%,–
CC1(C)C(=O)N2c3ccccc3C(O)(CC(C(=O)O)n3cnc4ccccc4c3=O)C2N1O (stereo not given),16%,–
C=C(CC/C=C(\C)C(=O)O)C1(O)CC=C(C)CC1 (stereo not given),-21.4%,–
